Compounds with a hit are over-represented: about 3.5% of the library has one in this group of screens.
mHTT-CaM PPI inh: mutant huntingtin-calmodulin interaction inhibitors – biochemical, AlphaScreen, primary screen; AlphaScreen His-mHTT/GST-CaM binding, luminescence; inhibition, % at 15 µM; P42858; 190,000 tested, 3.6% active; AID 1671202, 2021;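 also: 0% = both proteins with DMSO and 100% = one protein alone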
Pf apPOL inh: Pf-apPOL inhibitors, biochemical, fluorescence; 210,000 tested, 0.25% active; inhibition, % at 10 µM; Recombinant Pf-apPOL, molecular beacon fluorescence, 1.5 h
Starred values were filed as active, the others as inactive; x = no result given; ! = not active in a repeat. Rule as the data show it: active = inhibition above about 50%; inactive = the rest.

SMILES	mHTT-CaM PPI inh	Pf apPOL inh
Cc1nc(-c2ccccc2)sc1C(=O)N1CCC(CC(=O)NCCN(C)C)CC1	-1	2
CCc1nc(-c2cccnc2N2CCCC(C(=O)NC3CCCCC3)C2)no1 (centres undefined)	4	-4
O=C1c2ccccc2-c2onc3ccc(Nc4ccccc4)c1c23	43	1
Cc1ccc2c(c1)NC(c1ccccc1Cl)C1=C(CC(C)(C)CC1=O)N2 (centres undefined)	7	-3
COc1ccccc1C(=O)N1CCCC(c2ccnc(-c3ccc(F)cc3)n2)C1 (centres undefined)	29	-5
CCc1cccc(NC(=O)Cn2ccc3c(=O)[nH]ccc32)c1	16	30
COc1cccc(-c2nc(C3CCN(C(=O)c4ccc(Cl)cc4)CC3)no2)c1	62*	1
Cc1ccc(NC2=C(NCCO)C(=O)c3ccccc3C2=O)cc1	67*	0
CCCn1c(C(=O)N2CCOCC2)cc2sc(Br)cc21	24	-13
COc1cccc(CN2CCc3c(cc(C(=O)NCc4ccc(F)cc4)n3C)C2)c1	54*	-4
CCCCC(C(=O)O)N1C(=O)C(=Cc2ccco2)SC1=S (centres undefined)	29	52*
O=C(CSc1n[nH]c(-c2ccccc2)n1)Nc1nnc(-c2ccc([N+](=O)[O-])cc2)s1	15	-3
CCC1=NN(C(=O)c2ccc(Br)cc2)C(O)(c2ccc(OC)cc2)C1 (centres undefined)	59*	-1
CC(C)N1Cc2cc(C(=O)NCCCN3CCCc4ccccc43)sc2C1	48	-2
Cc1ccc(-n2cnc(N=CN3CCOCC3)c2C(=O)c2ccccc2)cc1	6	-7
O=C(Nc1ccc(C(F)(F)F)cc1)O[C@@H]1C[C@H]2C[C@@H]1[C@H]1CCCCN1C2	73*	-9
CCN1c2cc(C)ccc2-n2cccc2C12CCN(C(=O)Nc1cccc(F)c1)CC2	72*	5
CCOc1cc(C(=O)NCCSc2c(C)[nH]c3ccccc23)cc(OCC)c1OCC	19	-6
COc1ccc(C2/C=C\CN(C(=O)c3ccccc3)[C@@H](Cc3ccccc3)C(=O)N2Cc2ccc(F)cc2)cc1 (some centres undefined)	87*	-3
Cc1nn(-c2ccccc2)nc1C(=O)ON1C(=O)C2C3C=CC(O3)C2C1=O (centres undefined)	x	-72
Cc1ccc(CNC(=O)c2ccc3c(c2)Sc2ncccc2C(=O)N3C)cc1	-5	-5
COCCn1cnc2sc(C(=O)Nc3cccc(C(F)(F)F)c3)c(C)c2c1=O	19	-3
CC(C)CC(=O)NC(c1ccccc1)c1ccccc1	-4	-5
O=C(Nc1ccc(-c2nc3ncccc3o2)cc1)c1ccc([N+](=O)[O-])cc1Cl	-5	17
CCN(CC)C(=O)CC(c1cc(OC)c(OC)c(OC)c1)c1c(OC)cc(OC)c2c(-c3ccccc3)cc(=O)oc12 (centres undefined)	69*	9
SMILES	mHTT-CaM PPI inh	Pf apPOL inh
CC(C)(C)N=C1Nc2ccccc2NC12CCCN(C(=O)COc1ccccc1)C2 (centres undefined)	36	-5
COc1ccc(OC)c(NC(=O)c2c(NC(=O)CNCc3ccccc3)sc3c2CCC3)c1	-3	-1
Cc1[nH]nc(SCC(=O)Nc2cc(Br)ccc2O)c1[N+](=O)[O-]	52*	1
CCOc1ccc(C2C3=C(CCCC3=O)NC3=C2C(=O)c2ccccc23)cc1 (centres undefined)	74*	-4
CCOc1ccccc1Oc1coc2cc(OC(=O)c3cccc([N+](=O)[O-])c3)ccc2c1=O	-4	-4
O=C(O)COc1ccc(Br)cc1/C=C1/NC(=O)NC1=O	6	4
COc1ccc(C2CC(c3ccc(Cl)c(Cl)c3)Nc3nc(N)nn32)cc1OC (centres undefined)	29	2
CCOc1cc(/C=C2/C(=O)ON=C2C)ccc1OCc1cccc(F)c1	93*	2
N#CC1=C(N)Oc2n[nH]c(-c3cccs3)c2C1c1ccc([N+](=O)[O-])s1 (centres undefined)	55*	-1
CN(C)C(=O)NC(Nc1cccc([N+](=O)[O-])c1)C(Cl)(Cl)Cl (centres undefined)	0	-2
Cc1nc(NC(=O)Cn2nc(C)c([N+](=O)[O-])c2C)c(Br)cc1Br	1	-5
Cc1nc(C(=O)NCc2ccc(N3CCCCC3)cc2)c(C)n1C1CCN(C)CC1	44	-7
O=C(Nc1cccc(-c2nc3ccccc3o2)c1)c1cccnc1Cl	0	74*
Cc1ccc(N=Cc2c(C)c(Cl)c(C)c([N+](=O)[O-])c2O)c(O)c1	8	2
CC(=O)Nc1cccc(N2CC(C(=O)Nc3ccccc3C)CC2=O)c1 (centres undefined)	9	3
Cn1cc2c3c(cccc31)CN(C(=O)C1CCCC1)CC2	39	-4
COc1cc(N2Cc3ccccc3C2)ccc1C=O	72*	-5
CCOc1ccc(C2=NC(C(C)C)NC(c3cccc(OCC)c3O)C2)cc1 (centres undefined)	8	-1
O=C(O)c1cccc2c1NC(c1ccc(F)cc1)C1CC=CC21 (centres undefined)	96*!	1
COc1ccc(C2CC(=O)Oc3c(C(CCN4CCOCC4)c4ccc5c(c4)OCO5)c(OC)cc(OC)c32)cc1 (centres undefined)	79*	-6
N#CCC[C@@H]1CC[C@]2(CCCN(Cc3ccc(Cl)cc3)C2)O1	74*	-3
Cc1ccnc(SCc2cc(=O)c(OC(=O)C(C)(C)Oc3ccc(Cl)cc3)co2)n1	99*	2
O=C1OCCN1C(=O)[C@H]1[C@H](c2ccc(Cl)cc2)C(c2cccc(Cl)c2)=NN1c1ccccc1	46	-5
Cc1nc2c(C(=O)NC3CCCC3)cnn2c(C)c1Cc1cccc(Br)c1	10	0
O=c1oc2ccc(Cl)cc2cc1-c1nc2ccccc2[nH]1	-4	0
SMILES	mHTT-CaM PPI inh	Pf apPOL inh
COc1ccccc1NC(=O)c1c(NCc2ccccn2)sc2c1CCCCC2	73*	-17
Cc1cccc(NC2=C(N(C)C)C(=O)c3ccccc3C2=O)c1	19	-10
COc1cccc(-n2nc(C(=O)Nc3ccc(C)cc3Br)c3ccccc3c2=O)c1	-15	4
CCCCCCCCCn1cc[n+](CCCCCCCCC)c1C	100*	x
O=c1c(Cl)c(Cl)cnn1-c1cccc(Cl)c1	-1	-12
CCN(C)c1ccc(/C=C2/C(=O)N(c3ccc(C)c(C)c3)N=C2C)cc1	58*	0
COc1cccc2c1NC(c1cccc(Br)c1)C1CC=CC21 (centres undefined)	53*	-11
O=C1S/C(=C\c2ccc(Br)o2)C(=O)N1Cc1ccc(F)cc1	1	-55
Cc1ccccc1CNC(=O)C1CCCN(C(=O)Cc2cccc3ccccc23)C1 (centres undefined)	-4	-5
COc1ccccc1-c1nc(C2CCN(C(=O)c3ccc(F)c(Cl)c3)CC2)no1	92*	-2
COc1cc(OC)c2ccc(=O)oc2c1C(CCN1CCCC1)c1ccc(N(C)C)cc1 (centres undefined)	46	0
CC(C)(C)n1nc2c(c1NC(=O)c1ccc(F)cc1)CSC2	58*	-4
COc1cc(-c2nc(C=Nc3nc4ccccc4n3C)c(O)o2)cc(OC)c1OC	1	0
Cc1ccc(NC(=O)C2CC(=O)N(Cc3ccc(F)cc3)C2)cc1 (centres undefined)	1	-3
COc1ccc(C2CC(C(F)(F)F)n3nc(C(=O)NCc4ccccc4)c(Cl)c3N2)cc1 (centres undefined)	4	-1
O=C(/C=C/c1ccccc1)Nc1c2c(nn1-c1ccc(F)cc1)CSC2	76*	-9
C=CCOc1ccc(/C=C2\SC(=N)N(c3nccs3)C2=O)cc1OCC	74*	-79

From PubChem
